Screens deposited in PubChem by several laboratories.
Sampled rows, rich in hits. Any-hit rate of the full collection: about 2.5%.
V-ATPase pH: regulators of yeast V-ATPase proton transport; response, % at 10 µM; S. cerevisiae, pHLuorin cytosolic pH fluorescence; 350,000 compounds, 0.37% hits; in the data active = response mostly above about 7.3%, no sharp cut-off; inactive = mostly below about 5.4%; also: actives read high
ATG4B inh: inhibitors of human ATG4B cysteine protease | ATG4B cleavage of LC3-PLA2, NBD-HPC fluorescence, 1 h | inhibition, % at 8.33 µM | 340,000 compounds, 0.51% hits; in the data active = inhibition above about 40%
Target sequence (Q9Y4P1 whole entry, looked up): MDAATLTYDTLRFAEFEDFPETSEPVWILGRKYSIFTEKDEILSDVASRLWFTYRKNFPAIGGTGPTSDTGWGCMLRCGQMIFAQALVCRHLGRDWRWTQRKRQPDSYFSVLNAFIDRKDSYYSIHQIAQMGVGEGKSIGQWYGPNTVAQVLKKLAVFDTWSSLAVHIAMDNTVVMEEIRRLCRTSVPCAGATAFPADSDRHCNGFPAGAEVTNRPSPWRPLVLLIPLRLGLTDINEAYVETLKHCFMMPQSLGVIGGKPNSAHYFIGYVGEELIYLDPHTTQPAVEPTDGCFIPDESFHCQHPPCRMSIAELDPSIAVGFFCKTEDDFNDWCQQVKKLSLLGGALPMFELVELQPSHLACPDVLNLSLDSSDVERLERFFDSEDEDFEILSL
Efflux pump mplx: inhibitors of Candida antifungal efflux pumps expressed in yeast; S. cerevisiae Candida pump triplex, Nile Red efflux; inhibition, % at 10 µM; 330,000 compounds, 0.44% hits;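 active = plate passing quality check with inhibition over a set limit, or well fluorescence over plate mean plus 4 SD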;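 also: Nile Red retained in pooled yeast measured as flow cytometry median fluorescence; 0% = buffer negative control and 100% = Enniatin B positive control; higher means more Nile Red kept so more efflux inhibition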
SUMO Mot1 rescue: blocks SUMOylation pathway, rescuing yeast Mot1-301 growth | S. cerevisiae Mot1-301 growth rescue, ATP luminescence, 38.5C; percent above DMSO median, 100 means doubled | growth rescue, % at 18.8 µM | 320,000 compounds, 1% hits;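 active = every valid replicate shows activation above 250% relative to neutral control wells; inactive = the rest, any valid replicate at or below 250%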;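 also: OY570 slx delta 5 strain wells were the positive control but not used for scaling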
AI-2 QS modul: modulates the Vibrio harveyi AI-2 quorum sensing system; activity change, % at 7.5 µM; Vibrio harveyi JMH597 AI-2 luminescence/OD600 ratio, 9 h; stronger effect = lower value; strain lacks LuxN and CqsS sensors; 0 = neutral-control median; AID 2094; 300,000 compounds, 0.4% hits; in the data active = activity change below about -75%, passing the limit was not always enough;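 also: luminescence divided by OD600 gain over 9 h not by final OD600 alone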
V-ATPase pH SP: yeast V-ATPase proton transport regulation | shares compounds with V-ATPase pH | S. cerevisiae pHLuorin cytosolic pH | response, % at 10 µM | 980 compounds, 2% hits | AID 602197; in the data active = response above about 24%;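 also: plate controls were vehicle wells for no effect and positive control wells for full effect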
* marks the source's active call; other numbers are inactive results; . = no result shown.

SMILES	V-ATPase pH	ATG4B inh	Efflux pump mplx	SUMO Mot1 rescue	AI-2 QS modul	V-ATPase pH SP
Cc1cc(OCCCC(=O)NC2=NCCS2)ccc1Cl	9.5*	-2.6	-0.1	62.1	-0.7	-2.1
O=C(Oc1ccc2ccc(=O)oc2c1)c1cccs1	25.3*	1.2	0.1	-12.3	11.8	0.6
CCOc1cccc(SCc2noc(C(=O)NCC3CCCO3)c2C(=O)O)c1 (configuration not stated)	2.4	-3.3	0.2	35.2	0.7	.
CCOC(=O)c1c(C)c(-c2ccccc2)n(CC(=O)NCCCN(CC)CC)c1C	14.8*	-11.5	-0.1	-16.1	27.8	0.0
NC1=NC(=O)C(Cc2ccc(Br)cc2)S1 (configuration not stated)	1.9	-5.2	0.1	-17.7	22.2	.
O=C(Nc1ccccc1C(=O)Nc1ccncc1)c1cccc([N+](=O)[O-])c1	12.6*	-7.6	-2.0	-28.5	6.4	0.0
Cc1cc(NC(=S)N(Cc2ccc(Br)cc2)Cc2ccc(C(=O)O)cc2)ccc1Cl	-2.9	16.0	0.0	-3.6	17.6	.
CC1(C)CC(=O)C(C(C2=C(O)CC(C)(C)CC2=O)c2cccs2)C(=O)C1 (configuration not stated)	10.7*	-10.7	-0.1	.	13.5	35.5*
CCc1nnc(NC(=O)CSc2nnc(CNC(=O)c3ccccc3F)n2C)s1	-0.5	-8.3	-0.1	-4.1	26.8	.
Cc1ccc(CN2CCC(n3nccc3NC(=O)c3ccccc3C)CC2)o1	5.2	-2.9	0.7	-1.6	23.6	.
O=S(=O)(NCC1CN(S(=O)(=O)c2c(F)cccc2F)C1)c1ccc2c(c1)OCCO2	0.2	-1.1	-0.2	5.1	.	.
O=S(=O)(NC1=NCCC1)c1ccc(F)cc1F	9.1*	9.3	-0.1	10.8	9.0	-2.2
Cc1ccc(Cl)cc1N1CCN(C(=O)CNC(=O)c2ccc(Br)o2)CC1	8.1*	-5.5	1.1	151.1	.	5.9
O=C(NC1CCCCC1)Sc1ccc(Cl)cc1	8.0*	-2.1	0.0	-11.8	25.6	8.0
Cc1ccc(S(=O)(=O)/N=C(/Nc2ccc(O)c(C(=O)O)c2)c2ccccc2)cc1	11.5*	-2.8	-0.1	-15.0	.	-0.7
CCn1c(SCC(=O)Nc2nc3ccccc3s2)nnc1-c1ccc(Br)cc1	15.4*	-7.7	0.0	-2.1	23.7	1.2
COc1ccc(NC(=O)c2ccc(COc3ccccc3Br)o2)cc1OC	-6.1	9.5	0.0	8.3	10.1	.
COc1ccccc1N(CC(O)Cn1c2ccccc2c2ccccc21)S(=O)(=O)c1ccccc1 (configuration not stated)	-1.6	-17.3	0.2	-5.3	19.0	.
Cc1csc(NC(=O)c2ccccc2[N+](=O)[O-])n1	-1.2	-3.2	0.0	.	5.5	.
CCOC(Cn1c(SCc2cc(C(C)=O)ccc2OC)nc2ccccc2c1=O)OCC	-0.9	4.1	-0.2	-8.8	15.9	.
CCn1cc(C(=O)NCc2ccco2)c(=O)c2ccc(C)nc21	6.7*	18.0	-0.1	7.0	8.0	2.0
COc1cc(/C=C2\C(=N)N3N=C(C)SC3=NC2=O)cc(OC)c1OCCOc1ccccc1C	-2.9	11.7	0.2	4.5	11.2	.
CCOc1ccc(CCNC(=O)c2cccc(NC3=NC4CS(=O)(=O)CC4S3)c2)cc1 (configuration not stated)	-3.4	-3.5	-0.1	17.6	28.4	.
Cc1ccc(NC(=O)NC(=O)N(C(C)C)S(=O)(=O)c2ccc(C)cc2)cc1	0.8	0.7	0.1	.	21.0	.
O=S(CC(O)c1ccccc1)c1ccccc1 (configuration not stated)	-1.8	.	.	.	.	.
SMILES	V-ATPase pH	ATG4B inh	Efflux pump mplx	SUMO Mot1 rescue	AI-2 QS modul	V-ATPase pH SP
O=C(c1ccc(CS(=O)c2ccc(Br)cc2)o1)N1CCN(C2CCCCC2)CC1 (configuration not stated)	79.2*	.	.	.	.	2.3
O=C(CCC1CCN(C(=O)CC2=CCCCC2)CC1)NCc1ccc(F)cc1	7.1*	.	.	.	.	1.0
CC(c1ccco1)N(C(=O)C12CC3(C)CC(C)(CC(C)(C3)C1)C2)c1ccccn1 (configuration not stated)	12.7*	-1.8	0.1	-13.0	24.6	-2.9
O=C(c1ccc(Cl)cc1)[C@@H]1[C@@H]2C(=O)N(c3ccccc3)C(=O)[C@@H]2C2c3ccccc3C=NN21 (some centres not stated)	10.3*	-13.8	-0.1	35.8	18.4	-1.9
Cc1cc(S(=O)(=O)Nc2nc(CN3CCOCC3)nc3sc4c(c23)CCC4)ccc1F	4.7	-2.3	-0.1	9.8	.	.
Cc1ccc(CNC(=O)CCCCn2c(=O)[nH]c3ccsc3c2=O)cc1	4.5	-5.7	-0.1	-11.6	10.1	.
O=S(=O)(c1ccccc1)N(CC(O)Cn1c2ccccc2c2ccccc21)c1ccccc1 (configuration not stated)	7.8*	-8.4	0.1	-3.1	6.7	0.0
Nc1ccccc1-c1nnc(SCC(=O)Nc2ccccc2OC(F)F)[nH]c1=O	1.5	-11.9	0.0	1.6	.	.
O=C(CCCN1C(=O)/C(=C/c2ccccc2Cl)SC1=S)NNC(=O)c1ccccc1Cl	10.4*	25.0	-0.2	1.7	10.1	4.2
C[C@@H]1C=C[C@](Cc2ccccc2)(C(=O)NCC2CC2)N1C(=O)c1ccccc1	10.6*	1.7	-0.1	70.4	5.7	-0.1
O=C(COC(=O)c1ccc2c(=O)n3c(nc2c1)CCC3)NC1CCS(=O)(=O)C1 (configuration not stated)	3.8	2.7	0.0	169.6	17.6	.
O=C(NC1(C(F)(F)F)NC(=O)N(c2ccccc2F)C1=O)c1ccncc1 (configuration not stated)	0.5	11.2	3.4	-2.7	3.5	.
C=CCN(C(=O)CCC(=O)Nc1cc(C)on1)C(C(=O)NC(C)(C)C)c1cccc(OC)c1OC (configuration not stated)	-0.1	-9.4	-0.1	-4.5	18.5	.
CCCC(O)(c1ccc(OC)cc1)C(CN1CCOCC1)c1ccc(Cl)cc1 (configuration not stated)	11.7*	2.7	-0.1	89.5	8.6	2.0
Cc1cc(Cl)ccc1Oc1nc(-c2ccc(F)cc2)ccc1C#N	1.0	-7.4	0.0	.	30.5	.
NS(=O)(=O)c1ccc(CCNS(=O)(=O)c2ccc3c(c2)NC(=O)CO3)cc1	9.4*	2.4	0.1	3.2	9.3	1.9
O=C(Nc1ccc2[nH]c(=O)[nH]c2c1)c1cccc([N+](=O)[O-])c1	8.9*	-0.9	0.0	-2.7	20.5	-1.3
O=C(NCCSc1ncc(-c2ccc(F)cc2)[nH]1)c1ccc2c(c1)OCO2	0.0	0.2	-0.1	13.5	-9.0	.
CC(SCc1ccccc1)C(=O)Nc1ccccc1Br (configuration not stated)	11.4*	9.0	0.3	-26.6	13.3	-3.5
O[C@@H]1CN(C2CCN(Cc3ccccc3)CC2)CC[C@H]1N1CCCCCC1	10.6*	2.4	.	.	.	0.0
COc1ccc(C(=O)NCCn2cc(SCC(=O)NCC3CCCO3)c3ccccc32)cc1OC (configuration not stated)	8.1*	-6.9	0.0	-2.3	12.5	-3.1
O=C(NCCCN1CCOCC1)C1CCN(S(=O)(=O)c2ccccc2)CC1	-0.9	1.3	-0.1	-3.2	23.1	.
